Measurements from PubChem BioAssay (Tox21).
The source made the active and inactive calls. Entries that show only a call come without a potency. The call rests on the fitted dose curve; in most records, active means well fitted curve in the direction sought with a large enough effect in the repeat runs; inconclusive means weak or mixed curves; inactive means flat fitted curve, though single readings scatter.

Assay: qHTS assay to test for compound auto fluorescence at 590 nm (red) in HEK293 cells (AID 720679)
Details: red autofluorescence 540/590 nm; series mostly up to 91.3 µM
Text: National Center for Advancing Translational Sciences [NCATS]
NIH Chemical Genomics Center [NCGC]
U.S. Environmental Protection Agency [EPA]
National Institutes of Environmental Health Sciences [NIEHS]
National Toxicology Program [NTP]
U.S. Food and Drug Administration [FDA]
Compound auto fluorescence often interferes with screening of the compound library against various biological targets and signaling pathways. Some of these compounds may have fluorophoric properties. Such properties may interfere with the assay outputs resulting in false positives and/or negatives. To decrease such complications and ensure the compound activities are relevant in terms of biological response, the Tox21 10K compound library was screened for auto fluorescence.
From the fluorophores used as reporter signals in our screening assays, the auto fluorescence equivalencies of compounds against three fluorophores have been evaluated: Triamterene, Fluorescein and Rose Bengal sodium for blue, green and red fluorescence, respectively. The fluorescence intensities were measured using Excitation/Emission wavelengths at 405/460nm, 485/535nm and 540/590nm for blue, green and red labels, respectively. This assay includes the red fluorescence data.
Tox21 Assay Protocol Summary:
2,000 HEK293 cells in 5 uL of culture medium containing 10% dialyzed FBS per well were dispensed into black wall/clear bottom 1536-well plates using a Multidrop Combi Dispenser (Thermo Scientific). The assay plates were incubated for 4-5 hr at 37C to allow cell attachment to the well bottom, followed by the transfer of 23 nL compound or DMSO vehicle by a pintool work station (Kalypsys, San Diego, CA). After the assay plates were incubated overnight at 37C and 5% CO2, fluorescence intensities in the assay plates were measured by an Envision (PerkinElmer, Shelton, CT) plate reader using three labels for measuring blue, green and red fluorescence at […] 460, 535 and 590nm respectively.

Structure (SMILES)	Potency
O=C(c1ccccc1)c1ccc(O)cc1O	inactive
Cc1[nH]c(=O)c(C#N)cc1-c1ccncc1	inactive
Nc1ccc(Cl)cc1Cl	inactive
CC(C)=CCCC(C)CCO (stereo not given)	inactive
CC(C)Oc1ccc2c(=O)c(-c3ccccc3)coc2c1	inactive
CC1=CCC(C(C)(C)O)CC1 (stereo not given)	inactive
c1cc(-c2ccncc2)ccn1	inactive
Cc1ncc[nH]1	inactive
COc1cccc2c1C(=O)c1c(O)c3c(c(O)c1C2=O)C[C@@](O)(C(=O)CO)C[C@@H]3O[C@H]1C[C@H](N)[C@H](O)[C@H](C)O1	inactive
c1ccncc1	inactive
CC(=O)C1(C)CC2=C(CCCC2(C)C)CC1C (stereo not given)	inactive
C#C[C@]1(O)CC[C@H]2[C@@H]3CCC4=Cc5oncc5C[C@]4(C)[C@H]3CC[C@@]21C	inactive
CCCCC(CC)COP(=O)(OCC(CC)CCCC)OCC(CC)CCCC (stereo not given)	inactive
C=CC(C)(CCC=C(C)C)OC(C)=O (stereo not given)	inactive
C[C@]12CCC(=O)C=C1CC[C@@H]1[C@@H]2C(=O)C[C@@]2(C)[C@H]1CC[C@]2(O)C(=O)CO	inactive
Cc1ccc2c(n1)Oc1ccc(C(C)C(=O)OCC(=O)N(C)C)cc1C2 (stereo not given)	inactive
c1ccc2sc(SSN3CCOCC3)nc2c1	inactive
CNCCCC12CCC(c3ccccc31)c1ccccc12	inactive
NNc1ccc(C(=O)O)cc1	inactive
CCCC(=O)O	inactive

Structure (SMILES)	Potency
CCC(C)c1ccccc1O (stereo not given)	inactive
O=C(Nc1ccc([N+](=O)[O-])cc1Cl)c1cc(Cl)ccc1O	inactive
Cc1cccc(N(C)C(=S)Oc2ccc3ccccc3c2)c1	inactive
CCCCOCCOCCOCCO	inactive
CCCc1c(OCCCCc2nn[nH]n2)ccc(C(C)=O)c1O	inactive
c1ccc2c(c1)Oc1ccccc1S2	inactive
C#C[C@]1(O)CC[C@H]2[C@@H]3CCc4cc(OC)ccc4[C@H]3CC[C@@]21C	inactive
Nc1ccc(S(=O)(=O)Nc2cnc3ccccc3n2)cc1	inactive
c1ccc2cc(Nc3ccc(Nc4ccc5ccccc5c4)cc3)ccc2c1	inactive
CC(C)OB(OC(C)C)OC(C)C	inactive
O=C(c1ccccc1)c1ccccc1O	inactive
CC(C)OC=O	inactive
CC(=O)CC/C=C(\C)CCC=C(C)C	inactive
Cc1cccc(C(=O)O)c1	inactive
Nc1ccc(Nc2ccccc2)cc1	inactive
CCC(C)(O)CCCC(C)C (stereo not given)	inactive
COC(=O)CCC(=O)OC	inactive
CCCCCCCCCC(=O)OC	inactive
COc1ccc(C(=O)CC(=O)c2ccc(C(C)(C)C)cc2)cc1	inactive
O=C(c1ccc(OCCN2CCCCC2)cc1)c1c(-c2ccc(O)cc2)sc2cc(O)ccc12	inactive
